PubChem BioAssay (NCATS)
Several values for one entry are separate records, joined by “and”; a condition that tells them apart may be missing. Identical values can stand only once. Records with an inconclusive call do not appear. Activity calls are given as the source filed them. Unless noted, the call rests on the fitted dose curve; in most records, active means well fitted inhibition curve with a large enough effect; inconclusive means small, poorly fitted or top-dose-only effect; inactive means flat fitted curve, though single readings scatter.

molecular target: Thyroid hormone receptor beta (Homo sapiens) (UniProt P10828); test: qHTS assay for small molecule agonists of thyroid hormone receptor beta signaling (AID 588545; calls by dose curve); settings: TR-UAS-bla GripTite HEK 293, beta-lactamase ratio, agonist mode, 18 h, percent of T3 response, DMSO as zero; series mostly up to 76.7 µM
In short: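 Agonist activity was read as beta-lactamase CCF4 fluorescence (405 ex, 460/530 em), scaled between DMSO (0%) and 10 nM T3 (100%), then Hill-fitted for EC50 and efficacy. HEK 293 TR-UAS-bla cells in 2% charcoal/dextran FBS medium were exposed 18 h at 37 C.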

Thyroid hormone receptor beta (Homo sapiens), sequence (P10828 whole entry, looked up): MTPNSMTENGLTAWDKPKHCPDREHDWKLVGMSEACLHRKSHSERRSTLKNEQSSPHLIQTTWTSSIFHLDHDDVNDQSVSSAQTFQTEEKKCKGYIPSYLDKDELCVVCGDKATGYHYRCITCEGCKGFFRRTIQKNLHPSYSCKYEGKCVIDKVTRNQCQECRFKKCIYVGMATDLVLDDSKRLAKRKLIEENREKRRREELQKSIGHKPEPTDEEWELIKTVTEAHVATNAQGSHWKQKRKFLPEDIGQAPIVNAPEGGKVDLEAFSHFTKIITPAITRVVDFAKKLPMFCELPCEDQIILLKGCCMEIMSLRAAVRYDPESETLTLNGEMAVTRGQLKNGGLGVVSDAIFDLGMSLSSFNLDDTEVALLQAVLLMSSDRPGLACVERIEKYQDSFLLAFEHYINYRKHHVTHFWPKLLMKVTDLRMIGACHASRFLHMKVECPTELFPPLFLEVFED

SMILES | outcome
NC[C@H](O)c1ccc(O)c(O)c1 | inactive
O=c1[nH]cnc2[nH]ncc12 | inactive
C[C@]12CCC(=O)C=C1CC[C@@H]1[C@@H]2[C@@H](O)C[C@@]2(C)[C@H]1CC[C@]2(O)C(=O)CO | inactive
Cc1c(C)c2c(c(C)c1O)CCC(C)(COc1ccc(CC3SC(=O)NC3=O)cc1)O2 (centres undefined) | inactive
Cc1[nH]c(=O)c(C#N)cc1-c1ccncc1 | inactive
NC(N)=NC(=O)c1nc(Cl)c(N)nc1N | inactive
CNC[C@H](O)c1cccc(O)c1 | inactive
Cc1ccccc1C(OCCN(C)C)c1ccccc1 (centres undefined) | inactive
Cn1cnc([N+](=O)[O-])c1Sc1ncnc2nc[nH]c12 | inactive
COc1ccc2nc(S(=O)Cc3ncc(C)c(OC)c3C)[nH]c2c1 (centres undefined) | inactive
CCCC(CCC)C(=O)O | inactive
NS(=O)(=O)c1cc2c(cc1Cl)NC=NS2(=O)=O | inactive

system: not listed separately; test: qHTS assay for small molecule antagonists of retinoid X receptor alpha signaling (AID 588546; active means well fitted inhibition curve with a large enough effect in the signal ratio, with a control signal flat, not every such curve was filed as active; the % refers to the signal ratio;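 further: cells stimulated with 9-cis-retinoic acid as agonist; on the % scale 0 is the no-effect control and ±100 the full control effect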); settings: HEK293T RXRa-UAS-bla, beta-lactamase ratio, antagonist mode; measured here: W530 green channel, cytotoxicity proxy
In short: (§1)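 Beta-lactamase reporter inhibition, read as CCF4 fluorescence ratio (ex 405, em 460/530 nm) after 2 h at RT. HEK293T UAS-bla cells, 2500/well, were stimulated with 9-cis-RA at 500 or 100 nM final alongside test compound for 18 h at 37 C.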

SMILES | max response
NC[C@H](O)c1ccc(O)c(O)c1 | -24.3%
O=c1[nH]cnc2[nH]ncc12 | -6.19%
O=C1CCC(N2C(=O)c3ccccc3C2=O)C(=O)N1 (centres undefined) | -1.95%
C[C@]12CCC(=O)C=C1CC[C@@H]1[C@@H]2[C@@H](O)C[C@@]2(C)[C@H]1CC[C@]2(O)C(=O)CO | 7.22%
Cc1c(C)c2c(c(C)c1O)CCC(C)(COc1ccc(CC3SC(=O)NC3=O)cc1)O2 (centres undefined) | -10.6%
Cc1[nH]c(=O)c(C#N)cc1-c1ccncc1 | -2.65%
CC(=O)Oc1ccccc1C(=O)O | -4.43% and -6.93%
NC(N)=NC(=O)c1nc(Cl)c(N)nc1N | -9.32%
NC(=O)c1cnccn1 | -6.21%
O=NN(CCCl)C(=O)NCCCl | -3.42%
CNC[C@H](O)c1cccc(O)c1 | 2.07%
Cc1ccccc1C(OCCN(C)C)c1ccccc1 (centres undefined) | -1.35%
Cn1cnc([N+](=O)[O-])c1Sc1ncnc2nc[nH]c12 | 2.45% and -8.82%
COc1ccc2nc(S(=O)Cc3ncc(C)c(OC)c3C)[nH]c2c1 (centres undefined) | 17.2%
NS(=O)(=O)c1cc2c(cc1Cl)NC=NS2(=O)=O | -2.78%

molecular target: Retinoic acid receptor RXR-alpha (Homo sapiens) (UniProt P19793); test: as above; settings: HEK293T RXRa-UAS-bla, beta-lactamase ratio, antagonist mode
In short: as §1

Retinoic acid receptor RXR-alpha (Homo sapiens), sequence (P19793 whole entry, looked up): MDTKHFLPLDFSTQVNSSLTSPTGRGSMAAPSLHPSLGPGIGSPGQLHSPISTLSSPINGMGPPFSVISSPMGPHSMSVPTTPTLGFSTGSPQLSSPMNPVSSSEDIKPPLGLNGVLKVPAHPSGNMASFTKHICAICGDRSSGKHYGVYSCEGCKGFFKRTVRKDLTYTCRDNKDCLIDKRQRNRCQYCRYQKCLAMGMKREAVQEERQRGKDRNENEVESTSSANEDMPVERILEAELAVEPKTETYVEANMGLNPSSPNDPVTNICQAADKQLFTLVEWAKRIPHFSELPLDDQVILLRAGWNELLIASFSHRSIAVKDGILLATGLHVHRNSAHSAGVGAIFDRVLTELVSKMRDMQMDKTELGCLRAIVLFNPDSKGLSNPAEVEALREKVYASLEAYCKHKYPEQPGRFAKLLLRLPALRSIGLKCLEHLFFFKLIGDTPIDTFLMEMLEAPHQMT

SMILES | max response
NC[C@H](O)c1ccc(O)c(O)c1 | -6.6% (inactive)
O=c1[nH]cnc2[nH]ncc12 | -1.1% (inactive)
O=C1CCC(N2C(=O)c3ccccc3C2=O)C(=O)N1 (centres undefined) | -2.36% (inactive)
C[C@]12CCC(=O)C=C1CC[C@@H]1[C@@H]2[C@@H](O)C[C@@]2(C)[C@H]1CC[C@]2(O)C(=O)CO | -13.2% (inactive)
Cc1c(C)c2c(c(C)c1O)CCC(C)(COc1ccc(CC3SC(=O)NC3=O)cc1)O2 (centres undefined) | -61.7% (inactive)
Cc1[nH]c(=O)c(C#N)cc1-c1ccncc1 | -8.79% (inactive)
CC(=O)Oc1ccccc1C(=O)O | 7.17% (inactive) and 4.37% (inactive)
NC(N)=NC(=O)c1nc(Cl)c(N)nc1N | 33% (inactive)
NC(=O)c1cnccn1 | 6.87% (inactive)
O=NN(CCCl)C(=O)NCCCl | 0.269% (inactive)
CNC[C@H](O)c1cccc(O)c1 | -13.6% (inactive)
Cc1ccccc1C(OCCN(C)C)c1ccccc1 (centres undefined) | -11.6% (inactive)
Cn1cnc([N+](=O)[O-])c1Sc1ncnc2nc[nH]c12 | -8.6% (inactive) and -5.48% (inactive)
COc1ccc2nc(S(=O)Cc3ncc(C)c(OC)c3C)[nH]c2c1 (centres undefined) | -42% (inactive)
NS(=O)(=O)c1cc2c(cc1Cl)NC=NS2(=O)=O | 14.3% (inactive)

molecular target: Thyroid hormone receptor beta (Homo sapiens) (UniProt P10828); test: qHTS assay for small molecule antagonists of thyroid hormone receptor beta signaling (AID 588547; active means well fitted inhibition curve with a large enough effect in the signal ratio, with a control signal flat, not every such curve was filed as active; the % refers to the signal ratio;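 further: cells stimulated with 0.4 nM T3 agonist during compound exposure; on the % scale 0 is the no-effect control and ±100 the full control effect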); settings: TR-UAS-bla HEK293, beta-lactamase ratio, antagonist mode, 18 h
In short: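 TR-UAS-bla GripTite HEK293 cells in 2% charcoal/dextran FBS medium were preincubated 4 h at 37 C, given compound (0.59 nM to 92 uM) plus 0.4 nM T3 (final) for 18 h, then CCF4 for 2 h at RT; Hill fit gave IC50.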

SMILES | activity change % (negative = inhibition)
NC[C@H](O)c1ccc(O)c(O)c1 | 13.6% (inactive)
O=c1[nH]cnc2[nH]ncc12 | 5.35% (inactive)
O=C1CCC(N2C(=O)c3ccccc3C2=O)C(=O)N1 (centres undefined) | 4.95% (inactive)
C[C@]12CCC(=O)C=C1CC[C@@H]1[C@@H]2[C@@H](O)C[C@@]2(C)[C@H]1CC[C@]2(O)C(=O)CO | 20.5% (inactive)
Cc1[nH]c(=O)c(C#N)cc1-c1ccncc1 | -2.81% (inactive)
NC(N)=NC(=O)c1nc(Cl)c(N)nc1N | 4.66% (inactive)
O=NN(CCCl)C(=O)NCCCl | 11.9% (inactive)
CNC[C@H](O)c1cccc(O)c1 | 16.7% (inactive)
Cn1cnc([N+](=O)[O-])c1Sc1ncnc2nc[nH]c12 | 18.7% (inactive)
COc1ccc2nc(S(=O)Cc3ncc(C)c(OC)c3C)[nH]c2c1 (centres undefined) | -6.03% (inactive)
CCCC(CCC)C(=O)O | -9.25% (inactive) and 16% (inactive)
NS(=O)(=O)c1cc2c(cc1Cl)NC=NS2(=O)=O | -11.5% (inactive)

molecular target: Voltage-gated inwardly rectifying potassium channel KCNH2 (Homo sapiens) (UniProt Q12809); test: qHTS Assay for Small Molecule Inhibitors of the Human hERG Channel Activity (AID 588834); settings: U2OS BacMam hERG, FluxOR thallium flux fluorescence; series mostly up to 46.1 µM;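 further: top concentration of the series differs between compounds; on the % scale 0 is the no-effect control and ±100 the full control effect; lower thallium flux fluorescence means stronger hERG block; nearly all actives have a fitted effect of over 50% in size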
In short: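 hERG-BacMam U2OS, 2000 cells/well; 0.7X FluxOR loading 1 hr RT dark; cpd ~10 min 37 °C; stim buffer; FDSS fluorescence 2 min @ 1 s; AC50 Hill fit.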

Voltage-gated inwardly rectifying potassium channel KCNH2 (Homo sapiens), sequence (Q12809 whole entry, looked up): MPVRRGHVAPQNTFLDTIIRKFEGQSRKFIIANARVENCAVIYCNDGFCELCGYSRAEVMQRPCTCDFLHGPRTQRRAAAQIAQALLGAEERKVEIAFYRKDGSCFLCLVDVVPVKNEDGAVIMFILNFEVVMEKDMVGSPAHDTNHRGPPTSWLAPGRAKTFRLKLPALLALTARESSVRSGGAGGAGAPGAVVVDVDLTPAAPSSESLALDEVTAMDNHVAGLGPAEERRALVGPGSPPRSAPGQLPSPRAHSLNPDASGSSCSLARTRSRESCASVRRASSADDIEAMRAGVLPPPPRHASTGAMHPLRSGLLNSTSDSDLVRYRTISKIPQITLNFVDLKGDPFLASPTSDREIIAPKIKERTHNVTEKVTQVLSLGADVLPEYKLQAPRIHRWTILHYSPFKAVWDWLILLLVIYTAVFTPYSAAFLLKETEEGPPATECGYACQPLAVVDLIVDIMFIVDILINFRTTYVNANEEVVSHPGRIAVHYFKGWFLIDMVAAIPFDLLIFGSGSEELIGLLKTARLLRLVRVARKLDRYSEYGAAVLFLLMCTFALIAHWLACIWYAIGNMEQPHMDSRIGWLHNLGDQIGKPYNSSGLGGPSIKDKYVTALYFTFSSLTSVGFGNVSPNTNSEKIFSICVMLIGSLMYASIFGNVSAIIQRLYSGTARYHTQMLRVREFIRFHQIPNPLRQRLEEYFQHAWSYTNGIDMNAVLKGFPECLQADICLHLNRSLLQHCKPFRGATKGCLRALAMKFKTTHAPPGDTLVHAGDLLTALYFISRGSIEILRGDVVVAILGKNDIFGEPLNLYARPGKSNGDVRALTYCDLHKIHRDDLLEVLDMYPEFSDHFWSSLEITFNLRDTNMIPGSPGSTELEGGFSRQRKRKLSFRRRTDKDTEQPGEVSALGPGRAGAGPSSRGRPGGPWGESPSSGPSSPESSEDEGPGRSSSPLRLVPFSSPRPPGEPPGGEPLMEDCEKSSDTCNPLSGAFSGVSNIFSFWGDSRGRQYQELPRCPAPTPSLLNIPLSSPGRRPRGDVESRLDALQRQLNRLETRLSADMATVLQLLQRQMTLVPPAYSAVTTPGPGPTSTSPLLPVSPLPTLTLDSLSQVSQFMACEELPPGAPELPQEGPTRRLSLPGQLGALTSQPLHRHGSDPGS

SMILES | Potency
NC(N)=NC(=O)c1nc(Cl)c(N)nc1N | inactive
CCCC(CCC)C(=O)O | inactive
CCCCNc1cc(C(=O)O)cc(S(N)(=O)=O)c1Oc1ccccc1 | inactive

molecular target: Luciferin 4-monooxygenase (Photinus pyralis) (UniProt P08659); test: Biochemical firefly luciferase enzyme assay for NPC (AID 624030);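 further: purified P. pyralis luciferase at 10 nM with luciferin and ATP substrate; 0% = DMSO and -100% = full luciferase inhibition by PTC124 control; nearly all actives have a fitted effect of over 70% in size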; settings: purified P. pyralis luciferase, luminescence, 5 min; series mostly up to 58.6 µM
In short: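 Counter-screen for direct inhibition of the luciferase enzyme by approved-drug library compounds, run at 10 nM enzyme in 50 mM Tris acetate (final). Luminescence was read within 5 min of enzyme-buffer addition and normalized to PTC124 versus DMSO (0%).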

Luciferin 4-monooxygenase (Photinus pyralis), sequence (P08659 whole entry, looked up): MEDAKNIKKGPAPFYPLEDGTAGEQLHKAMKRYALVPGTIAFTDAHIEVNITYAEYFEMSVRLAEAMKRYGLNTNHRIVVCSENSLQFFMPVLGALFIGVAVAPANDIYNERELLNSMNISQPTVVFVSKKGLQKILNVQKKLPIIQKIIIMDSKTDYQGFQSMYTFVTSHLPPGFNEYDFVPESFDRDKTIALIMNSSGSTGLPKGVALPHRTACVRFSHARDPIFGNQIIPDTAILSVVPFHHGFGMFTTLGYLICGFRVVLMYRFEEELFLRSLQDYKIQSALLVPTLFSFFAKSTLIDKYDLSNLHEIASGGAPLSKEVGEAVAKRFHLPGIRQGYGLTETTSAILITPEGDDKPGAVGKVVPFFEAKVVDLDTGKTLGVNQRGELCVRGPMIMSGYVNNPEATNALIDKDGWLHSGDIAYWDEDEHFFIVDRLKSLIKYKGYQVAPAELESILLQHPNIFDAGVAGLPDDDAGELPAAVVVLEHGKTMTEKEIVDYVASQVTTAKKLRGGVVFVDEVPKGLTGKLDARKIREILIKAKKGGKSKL

SMILES | Potency
NC[C@H](O)c1ccc(O)c(O)c1 | inactive
O=c1[nH]cnc2[nH]ncc12 | inactive
O=C1CCC(N2C(=O)c3ccccc3C2=O)C(=O)N1 (centres undefined) | inactive
Clc1cccc(Cl)c1NC1=NCCN1 | inactive
NCCCC(N)(C(=O)O)C(F)F (centres undefined) | inactive
N[C@@H]1CONC1=O | inactive
Cc1[nH]c(=O)c(C#N)cc1-c1ccncc1 | inactive
Cc1cnc(NC(=O)C2=C(O)c3ccccc3S(=O)(=O)N2C)s1 | inactive
CC(=O)Oc1ccccc1C(=O)O | inactive
NC(N)=NC(=O)c1nc(Cl)c(N)nc1N | inactive
NC(=O)c1cnccn1 | inactive
O=NN(CCCl)C(=O)NCCCl | inactive
CNC[C@H](O)c1cccc(O)c1 | inactive
Cc1ccccc1C(OCCN(C)C)c1ccccc1 (centres undefined) | inactive
Cn1cnc2c(F)c(Nc3ccc(Br)cc3Cl)c(C(=O)NOCCO)cc21 | inactive
Cn1cnc([N+](=O)[O-])c1Sc1ncnc2nc[nH]c12 | inactive
CC(C)C[C@H](NC(=O)[C@@H](O)[C@H](N)Cc1ccccc1)C(=O)O | inactive
CCOC(=O)N1CCC(=C2c3ccc(Cl)cc3CCc3cccnc32)CC1 | inactive
Cc1[nH]c(=O)c(C#N)cc1-c1ccc2nccn2c1 | inactive
CCCC(CCC)C(=O)O | inactive
NS(=O)(=O)c1cc2c(cc1Cl)NC=NS2(=O)=O | inactive
CCCCNc1cc(C(=O)O)cc(S(N)(=O)=O)c1Oc1ccccc1 | inactive
